# From PubChem
# The list is not random: actives were taken first. Their share in the collection is about 1.3%.
# Phagocyt inh: inhibitors of macrophage phagocytosis, primary screen, imaging, J774A.1 cells, IgG beads; hit rate 0.07% among 110,000; AID 1029, 2008; J774A.1 macrophage IgG-bead phagocytosis; inhibition, % at 5 µM;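 active = inhibition above the mean of the plate negative controls plus 5 SD, cut at about 13% in these data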;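 note: phagocytic index as fraction of beads internalized from green versus red external bead signal; plate controls were DMSO negative control for no effect and cytochalasin-D positive control for full effect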
# S1P2 blocker: human S1P2 receptor antagonists, primary screen, cell-based. cell-based S1P2 antagonist assay, inhibition at 5 uM. inhibition, % at 5 µM. hit rate 0.21% among 97,000. AID 736, 2007; in the data active = inhibition above about 45%;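 note: CRE beta-lactamase reporter cells expressing human S1P2 stimulated with S1P; 0% = agonist at EC80 alone and 100% = agonist plus reference antagonist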
# Target sequence (O95136 whole entry, looked up): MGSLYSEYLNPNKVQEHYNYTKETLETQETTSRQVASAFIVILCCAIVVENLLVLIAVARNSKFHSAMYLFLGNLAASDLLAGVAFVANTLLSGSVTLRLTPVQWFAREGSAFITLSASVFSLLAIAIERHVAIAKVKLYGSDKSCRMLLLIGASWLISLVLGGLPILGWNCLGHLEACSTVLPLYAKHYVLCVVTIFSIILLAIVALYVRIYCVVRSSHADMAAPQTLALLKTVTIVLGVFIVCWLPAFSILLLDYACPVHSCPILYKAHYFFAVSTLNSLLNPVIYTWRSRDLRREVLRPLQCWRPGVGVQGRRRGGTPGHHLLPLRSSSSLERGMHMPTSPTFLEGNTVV
# Calb biofilm kill: clotrimazole potentiators killing Candida biofilms, primary screen, with clotrimazole, Alamar Blue | C. albicans biofilm + clotrimazole | inhibition, % at 6 µM | hit rate 0.14% among 85,000;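 active = inhibition above 20%; inactive = inhibition below 20%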;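 note: preformed 24 hr biofilms exposed to compound for 48 hr; 0% = biofilm without compound and 100% = blank killed by clotrimazole plus chlorhexidine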
# GALR2 antag: GALR2 antagonists in receptor-expressing cells, primary screen; Galanin receptor type 2 (Homo sapiens), O43603; hit rate 0.39% among 140,000; inhibition, % at 4 µM; antagonist mode; in the data active = inhibition above about 27%;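 note: cells stimulated with galanin 1-16 at roughly its EC80; 0% = agonist challenge control and 100% = basal control without agonist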
# S1P2 agonist: S1P2 receptor agonists, primary screen, cell-based; Sphingosine 1-phosphate receptor 2 (Homo sapiens), O95136; S1P2-expressing cell line, agonist reporter read-out; activation, % at 4.5 µM; hit rate 0.46% among 97,000; in the data active = activation above about 16%;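 note: 0% = vehicle low control and 100% = maximal reference agonist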
# GALR2 agonist: GALR2 receptor agonists, primary screen, cell-based. AID 803, 2007. hit rate 0.48% among 140,000. activation, % (concentration not given with the values). GALR2-expressing cells, agonist activation read-out; in the data active = activation above about 5%, passing the limit was not always enough;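 note: 0% = vehicle buffer wells and 100% = reference agonist at full effect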
# * hit, by the source's call; / = not tested or not shown; [ ] = remark or other dose.
SMILES,Phagocyt inh,S1P2 blocker,Calb biofilm kill,GALR2 antag,S1P2 agonist,GALR2 agonist
Cc1cc(N2CCN(c3nc4ccccc4s3)CC2)n2ncnc2n1,/,51*,3,19,2,-1
Cc1ccc(C2CC(c3ccccc3)=NN2c2ccccc2)o1 (stereo not drawn),-4,/,/,-9,/,7.1*
CCc1cc2c(CN3CCN(CC)CC3)cc(=O)oc2cc1O,1,13,0,3,4,4.9*
C=CCOc1ccccc1/C=N/O,-2,-4,8,10,-2,-2
COc1cc2c(cc1OC)C1=C(C#N)CCC(=O)N1CC2,/,-27,/,-22,62*,0
CCOC(=O)Nc1ccc2c(c1)N(C(=O)CCN(C)C)c1ccccc1S2,/,-5,/,30*,-8,-2
O=C(Nc1ccc(-c2nc3ncccc3o2)cc1)c1ccc(Br)o1,/,54*,-6,-14,-1,3
CC(C)OCCCn1c(=NC(=O)c2ccncc2)c(C#N)cc2c(=O)n3ccccc3nc21,0,-54,2,-23,41*,12*
Cc1ccc2sc(NC(=O)c3ccc(N4C(=O)CCC4=O)cc3)nc2c1C,/,/,/,-3,/,6.7*
Oc1cccc(C(=S)N2CCN(Cc3ccccc3)CC2)c1,-1,12,4,0,56*,-1
C=CCn1c(=N)c(C(=O)NCCCOC)cc2c(=O)n3cc(C)ccc3nc21,0,-38,-6,-14,19*,16*
Cc1ccc(C)n1-c1nc(=S)[nH][nH]1,-1,-26,2,-6,3,-1
CCOC(=O)N1CCN(C(=O)c2cn(-c3ccc(C)c(C)c3)c(=O)c3ccccc23)CC1,-2,/,-2,14,/,0
CC(=O)c1cccc(NC(=O)c2ccc(Br)o2)c1,0,/,11,13,/,-1
COc1ccc(-c2cc(C(F)(F)F)c(C#N)c(SCC(=O)Nc3ccccc3C#N)n2)cc1,0,-4,/,13,-14,-3
CCC(=O)N(Cc1cc2cc(OC)ccc2[nH]c1=O)c1ccc(C)cc1C,-2,25,0,-8,-2,1
COc1cc(NC(=O)COC(=O)c2ccc(C)c(S(=O)(=O)N3CCCCC3)c2)c(C)cc1[N+](=O)[O-],-11,/,/,-1,/,-1
CCn1c2ccccc2c2nc3cc(OC)c(OC)cc3nc21,-1,-37,/,-5,23*,1
O=C(COc1ccc(Cl)cc1Br)NNC(=O)C(=O)N1CCCCC1,-1,-12,/,3,-5,21*
N#CC1=C(N)OC2=C(CCc3ccccc32)C1c1ccccc1 (stereo not drawn),15,/,/,-1,/,5.0*
Cc1ccc(/C=C2\CCC3=C2OC(N)=C(C#N)C3c2ccc(C)cc2)cc1 (stereo not drawn),-2,24,/,-7,17*,12*
O=C(Nc1nccs1)c1cc2c(s1)-c1ccccc1OC2,0,-9,/,14,4,8
COC(=O)C1=CNC=C(C(=O)OC)C1c1ccc(Cl)cc1,-2,-1,-4,3,5,4
CCOc1cccc(Nc2cc3n(c(=O)n2)CCc2cc(OC)c(OC)cc2-3)c1,2,-48,/,10,29*,0
Nc1ncc(-c2ccccc2)n1CC1CCCO1 (stereo not drawn),/,12,/,5,-2,0
SMILES,Phagocyt inh,S1P2 blocker,Calb biofilm kill,GALR2 antag,S1P2 agonist,GALR2 agonist
COc1ccc(CC(=O)Nc2cccc(-c3nnc(-c4ccccc4)o3)c2)cc1OC,2,56*,8,12,-6,-1
O=S(=O)(NCC1CCCO1)c1cc(Cl)ccc1Cl (stereo not drawn),-2,-11,5,-2,-3,-1
COc1ccc(OC)c(S(=O)(=O)NCc2cn3c(C)csc3n2)c1,1,-13,-4,0,-5,-2
Cc1ccc(/C(N)=N/OC(=O)c2ccco2)cc1,/,-12,4,11,-6,-3
Cc1ccc(-n2nnnc2C(Cl)(Cl)c2nnnn2-c2ccc(C)cc2)cc1,0,39,/,-2,-10,-2
CCCCOc1ccccc1NC(=O)Cn1c(-c2nonc2N)nc2ccccc21,-1,/,/,18,/,7.8*
Cc1cc(C(=O)COC(=O)c2ccccc2O)c(C)n1Cc1cccs1,-1,-11,/,-1,0,-3
CCn1c(=O)cc(SCC(=O)Nc2cc(OC)c(OC)c(OC)c2)c2ccccc21,1,-48,8,-1,20*,-1
Cn1ccnc1SCC(=O)Nc1cc(S(=O)(=O)N2CCOCC2)ccc1Cl,-4,/,/,9,/,-1
CN1CCN(c2c3c(c(C#N)c4nc5ccccc5n24)CCCC3)CC1,/,/,9,/,/,/
Cc1ccccc1CN1CCNC(=O)C1CC(=O)O (stereo not drawn),0,/,28*,5,/,-2
CC1CC(C)CN(C(=O)c2ccccc2Nc2ccc(SC(F)F)cc2)C1 (stereo not drawn),/,-16,3,-21,2,-2
COc1cccc(CN2C(=O)Nc3ccccc3C(=O)N2C(C)(C)C)c1,0,-6,3,-5,3,0
COC(=O)C1=C(CSc2nncn2C)NC(=O)NC1c1cc(C)ccc1C (stereo not drawn),-1,-2,1,-7,-4,-1
Cc1cccc2sc(NNC(=O)c3ccc(S(=O)(=O)N4CCCC(C)C4)cc3)nc12 (stereo not drawn),/,/,/,-1,/,5.2*
COc1ccccc1C(=O)N1CCN(c2cccc(Cl)c2)CC1,/,3,1,6,-4,-1
CN(C(=O)c1ccno1)c1nnc(-c2ccccn2)s1,/,-8,20*,2,-8,-1
CSc1nnc(-c2sc3cc(C(F)(F)F)cnc3c2-c2cccnc2)n1C,0,-3,54*,5,-7,-3
Cc1cc(C(=O)O)c(=O)[nH]c1C,-3,-13,0,-5,-6,0
CCOc1cccc2sc(Nc3nc4ccc(NC(C)=O)cc4s3)nc12,-5,/,/,6,/,8.1*
Cc1nn(-c2ccccc2)c(Cl)c1/C=N/Nc1nc2ccccc2[nH]1,-6,/,/,13,/,5.5*
Cn1c(Cn2c(=O)sc3ccccc32)nnc1SCC(=O)NC1CCCCC1,/,/,21*,3,/,0
O=C(Nc1ccccn1)Nc1cccs1,0,15,6,2,133*,0
O=C(CSc1ccc2ccccc2n1)Nc1nsc(-c2ccc(Cl)cc2)n1,31*[artifact],/,/,-4,/,-1
Cc1ccc(C(C(=O)NC2CCCCC2)N2CCC3(CC2)OCCO3)cc1 (stereo not drawn),0,-2,2,-4,-2,-1
